The values below come from PubChem BioAssay AID504834 (National Center for Advancing Translational Sciences (NCATS), 2011).

Each structure is given as a SMILES string. The whole screen tested about 320,000 compounds, of which about 22,000 (6.9%) were called active. Not shown: some 27% with an inconclusive outcome. The sample holds actives, similar compounds and a random draw of the others, so the mix is not that of the screen. Calls follow the shape of the dose curve; as a rule, active = well fitted inhibition curve with a large enough effect; inconclusive = small, poorly fitted or top-dose-only effect, or another doubt; inactive = no such curve, though single readings can be large or run the other way.
% is scaled to controls: 0 for no effect and ±100 for the full control effect; potency is read from the fitted curve at half-maximal effect.

This assay is described as follows: Primary qHTS for delayed death inhibitors of the malarial parasite plastid, 96 hour incubation. Conditions: P. falciparum luciferase reporter growth; series mostly up to 28.7 µM; activity change, negative = inhibition: at the top concentration. Put shortly: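 96 h incubation, 37 C, 5% CO2, of luciferase-reporter P. falciparum-infected RBCs (2% hematocrit, 0.05% parasitemia final) with test compounds; endpoint luminescence.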
Consider `CCCC(C(=O)OCCN(CC)CC)(c1ccccc1)c1ccccc1`, for which the Potency is 10.7 µM (active).
With `CCCCn1c(SCC(=O)N2CCOCC2)nc2c1c(=O)n(C)c(=O)n2C`, the Potency was 11.7 µM (active).
Still for that read-out and setting: the value for `CCOC(=O)c1sc(NC(=O)c2ccncc2)nc1C` was 9.28 µM (active).
On to `CNS(=O)(=O)c1cccc(C(=O)OCCCC(=O)c2ccccc2)c1`, for which the “activity change, negative = inhibition” value is -12.1% (inactive).
Consider `CCC(C)Sc1nc(C)nc2c1c(=O)n(C)c(=O)n2C` (stereo unspecified), for which the Potency is 10.4 µM (active).
Consider `CCOC(=O)C1=C(C)Nc2nc3ccccc3n2C1c1cccs1` (stereo unspecified), for which the “activity change, negative = inhibition” value was -13.8% (inactive).
As for `CCS(=O)(=O)c1ccc(-c2cccc(NC(=O)c3ccc(Br)o3)c2)nn1`, the “activity change, negative = inhibition” value is 1.83% (inactive).
Take `Cc1nn(-c2ccccc2)c(C)c1NC(=O)COc1ccc(Cl)cc1Cl`: the “activity change, negative = inhibition” value is 8.25% (inactive).
As to `Cc1ccc(-c2noc(CCC(=O)Nc3ccccc3N3CCN(C)CC3)n2)cc1`, the “activity change, negative = inhibition” value was -10.9% (inactive).
With `COc1cc(OC)c(NC(=O)C2CCCN2C(=O)OCc2ccccc2)cc1Cl` (stereo unspecified), the “activity change, negative = inhibition” value is -25.4% (inactive).
As for `COc1ccc(CNC(=O)CN(C(=O)c2csnn2)c2cnc3ccccc3c2)cc1`, the “activity change, negative = inhibition” value is -6.61% (inactive).
Same read-out and setting: in the case of `CCCc1cc(C(=O)N2CCCC(CO)(CCCc3ccccc3)C2)n(C)n1` (stereo unspecified) it was -2.8% (inactive); in that of `CC1C(=O)Nc2ccccc2N1C(=O)c1ccc(F)cc1F` (stereo unspecified), 4.46% (inactive).
Take `CCCCNC(=O)c1onc(CSc2cccc(OC)c2)c1C(=O)O`: the “activity change, negative = inhibition” value was 22.1% (inactive).
For `CCCCn1c(N)c(N(CCOC)C(=O)COc2c(C)cccc2C)c(=O)[nH]c1=O`, the “activity change, negative = inhibition” value was -1.63% (inactive).
As for `Cc1cc(OCC(=O)N(C)c2c(N)n(Cc3ccccc3)c(=O)[nH]c2=O)c(C(C)C)cc1Cl`, the “activity change, negative = inhibition” value was 0.877% (inactive).
For `CC1CCN(C(=O)Cn2nnnc2CN2CCOCC2)CC1`, the “activity change, negative = inhibition” value is 7.62% (inactive).
With `Cc1cccc(N2C(=O)N3[C@H](c4ccc(F)cc4)[C@@H]4C(=O)N(C5CCCCC5)C(=O)[C@@H]4[C@]3(Cc3ccccc3)C2=O)c1`, the Potency is 13.1 µM (active).
On to `Cc1ccc(NC(=S)NC2CCCC2)cc1`, for which the “activity change, negative = inhibition” value is 60.3% (inactive).
The same measure, in the same setting: in the case of `CSc1ccccc1NC(=O)c1cnc2sc(C)cn2c1=O` it was 96.2% (inactive).
On to `O=C(c1ccc(F)c(S(=O)(=O)N2CCOCC2)c1)N(CCc1ccccc1)Cc1ccccc1`, for which the Potency was 2.62 µM (active).
Consider `CCCCN(C)C(=O)c1ccc2c(c1)N(CC)C(=O)c1ccccc1S2(=O)=O`, for which the Potency is 10.4 µM (active).
As for `Cc1ccccc1NC(=O)C1CCCN(C(=O)NCc2ccccc2)C1` (stereo unspecified), the “activity change, negative = inhibition” value was -4.69% (inactive).
On to `COc1ccc(-c2nc3n(c(=O)c2C#N)CCS3)c(OC)c1`, for which the “activity change, negative = inhibition” value was 37.4% (inactive).
With `COc1cc2c(cc1OC)C(c1cccc([N+](=O)[O-])c1)=NCC2`, the “activity change, negative = inhibition” value was 77.5% (inactive).
For the molecule `CN1CCN(CCNC(=O)Nc2ccccc2[N+](=O)[O-])CC1`, the Potency is 8.28 µM (active).
As to `Cn1c(=NC(=O)CSCC(=O)N2CCOCC2)sc2ccccc21`, the “activity change, negative = inhibition” value is 8.65% (inactive).
`Cc1ccc(S(=O)(=O)N2CCCCC2)cc1C(=O)N(C)CC(=O)Nc1cccc(F)c1`: the “activity change, negative = inhibition” value was -27.7% (inactive).
As to `CC(=O)Nc1ccc(NC(=O)C(NS(=O)(=O)c2ccc3c(c2)OCCO3)C(C)C)cc1` (stereo unspecified), the “activity change, negative = inhibition” value was 2.53% (inactive).
Consider `O=C(N/N=C/c1ccccc1O)C1CCCC1`, for which the “activity change, negative = inhibition” value is -102% (inactive).
For the molecule `O=C(c1cccc(Cl)c1)N1CCN(Cc2ccccc2)CC1`, the “activity change, negative = inhibition” value was 23.5% (inactive).
`C/C(=N\OCC(=O)O)c1ccc(Cl)cc1`: the “activity change, negative = inhibition” value was 7.52% (inactive).
Regarding `Cc1cc(/C=N/NC(=O)c2cccnc2)c(C)n1CC(C)C`, the activity change, negative = inhibition was 33.1% [at 5.75 µM] (inactive).
Same read-out and setting: in the case of `O=C(Nc1cc(C(F)(F)F)ccc1Cl)C(=O)N1CCCCC1` it was 33.5% (inactive).
Regarding `Cc1cccc2cc(CN(Cc3cccs3)C(=S)NCc3ccco3)c(=O)[nH]c12`, the “activity change, negative = inhibition” value was -21.7% (inactive).
As to `COC(=O)C1=C(N)Oc2cc(C)oc(=O)c2C1c1cccnc1` (stereo unspecified), the “activity change, negative = inhibition” value is 28.8% (inactive).
As for `CC(=O)OCCOCn1cnn2c(=O)c(Br)c(C)nc12`, the “activity change, negative = inhibition” value was 38.7% (inactive).
Turning to `Cc1ccc(Cn2ccc(NC(=O)c3cc(C(C)C)on3)n2)cc1`, the “activity change, negative = inhibition” value was -25.9% (inactive).
For `C/C(=N\NC(=S)NC1CCCCC1)c1ccc(C)o1`, the Potency was 4.65 µM (active).
In the case of `COc1ccc(CCNc2cc(C)nc3c(-c4ccc(Cl)cc4)c(C)nn23)cc1OC`, the Potency is 10.4 µM (active).
For `COc1ccc(-c2csc(N3CCN(Cc4ccc5c(c4)OCO5)CC3)n2)cc1`, the “activity change, negative = inhibition” value was -2.39% (inactive).
Take `COC(=O)c1cc(N2CCNCC2)nc2ccccc12`: the “activity change, negative = inhibition” value is 16.4% (inactive).
Consider `O=c1c(-c2ccccc2)coc2c(CN3CCOCC3)c(O)ccc12`, for which the “activity change, negative = inhibition” value was 17.4% (inactive).
Same read-out and setting: the value for `CN1CCN(NC(=O)c2ccc(S(=O)(=O)N3CCCCCC3)cc2)CC1` was -6.85% (inactive); that for `CCc1cccc(NC(=O)CCC(=O)O)c1` was 33.6% (inactive); that for `O=[N+]([O-])c1ccc(N2CCN(c3ccc(F)cc3)CC2)cn1` was -10.5% (inactive).
The same measure, in the same setting: the value for `CN(C)c1nc(NN)nc(Nc2ccc(F)cc2)n1` was 1.79% (inactive).
In the case of `CC1=NN(C(N)=S)C(=O)C1N=Nc1cc(Cl)ccc1Cl` (stereo unspecified), the “activity change, negative = inhibition” value was 16.9% (inactive).
For the molecule `CC(C)CNc1ncnc2c1cnn2Cc1ccc(Cl)cc1`, the Potency is 11.7 µM (active).
As for `COc1cccc(-c2cc(C(=O)N3CCN(c4ccccc4OC)CC3)no2)c1`, the “activity change, negative = inhibition” value was 218% (inactive).
As for `O=C(CNC(=O)c1ccc(Br)o1)Nc1ccccc1`, the Potency was 13.1 µM (active).
